Screening data (PubChem BioAssay)
This is one part of a sample in which hits are shown more often than they occur.
Cruzain noTriton: qHTS Assay for Promiscuous and Specific Inhibitors of Cruzain (without detergent) | AID 1476, 2009 | purified cruzain, Z-FR-AMC fluorescence, no detergent | Potency, µM, hits mostly inhibitors | hit rate 2.3% among 200,000 | Cruzipain (Trypanosoma cruzi), P25779; further: nearly all actives have a fitted effect of over 40% in size
Target sequence (P25779 123-467 limits assumed): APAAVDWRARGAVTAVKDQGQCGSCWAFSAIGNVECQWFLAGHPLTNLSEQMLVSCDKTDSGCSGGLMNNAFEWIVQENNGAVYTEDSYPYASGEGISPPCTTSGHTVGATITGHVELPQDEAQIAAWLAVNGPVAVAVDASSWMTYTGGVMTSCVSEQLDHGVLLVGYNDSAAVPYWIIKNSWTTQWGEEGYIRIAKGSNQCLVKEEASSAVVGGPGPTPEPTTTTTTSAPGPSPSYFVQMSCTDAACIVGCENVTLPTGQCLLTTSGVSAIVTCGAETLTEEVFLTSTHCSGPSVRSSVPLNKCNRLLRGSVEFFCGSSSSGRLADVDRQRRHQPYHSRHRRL
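Detergent-free condition (0.00005% Triton X-100) in acetate buffer pH 5.5 with DTT. 1.5 nM enzyme and compound were pre-mixed 15 min, then 2 uM Z-FR-AMC substrate added; reaction progress from fluorescence change between first and third reads (60 s).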
NS1 inh: qHTS Assay for Inhibitors of Influenza NS1 Protein Function; hit rate 0.4% among 270,000; Potency, µM (top dose mostly 46.1 µM); AID 2326, 2010; calls by dose curve; further: actives are rising curves; nearly all actives have a fitted effect of over 50% in size
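Recovery from NS1-induced slow growth read by OD600 in budding yeast switched to galactose assay medium (pH 6.0, -URA) at 1:100 dilution. Compound 23 nl per well; the matching strain lacking NS1 serves as control.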
Cruzain Triton: qHTS Assay for Promiscuous and Specific Inhibitors of Cruzain (with detergent) | Cruzipain (Trypanosoma cruzi), P25779 | purified cruzain, Z-FR-AMC fluorescence, 0.01% Triton | Potency, µM, usual class: inhibitors | hit rate 0.43% among 200,000 | AID 1478, 2009; further: nearly all actives have a fitted effect of over 40% in size
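Enzyme 1.5 nM, Z-FR-AMC 2 uM, NaOAc 100 mM pH 5.5, DTT 5 mM, Triton X-100 0.01%; 15 min RT compound preincubation; kinetic ex360/em450, 60 s delta.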
Of the large screens only hits and unclear results are named; the others gave an inactive call. Unless noted, the call rests on the fitted dose curve; in most records, active means well fitted curve in the direction sought with a large enough effect; inconclusive means small, poorly fitted or top-dose-only effect, or another doubt; inactive means no such curve, though single readings can be large; an effect the other way counts as inactive or inconclusive.

COc1ccc(-c2[nH]nc3c2C(c2ccccc2OC(=O)N2CCOCC2)C(C#N)=C(N)O3)cc1 (stereo not given)	Cruzain noTriton inconclusive
O=C(OCC(=O)c1ccc([N+](=O)[O-])cc1)/C(=C/c1ccc(Cl)cc1)NC(=O)c1ccccc1	Cruzain noTriton 16µM, Cruzain Triton 2.8µM
O=C1CCC=C1C(O)CCc1ccccc1 (stereo not given)	none (no result: NS1 inh)
COc1cccc(N=Cc2nc(-c3ccccc3)oc2OC(C)=O)c1	none (no result: Cruzain noTriton, Cruzain Triton)
CCSc1n[nH]c2nc3c(c(=O)n12)C1(CCCC1)Cc1ccccc1-3	Cruzain noTriton inconclusive
CCCCC/C=C\C[C@@H](O)/C=C/C=C\C/C=C\CCCC(=O)O	none (no result: NS1 inh)
Nc1nonc1-c1nc2ccccc2n1CC(=O)Nc1ccc(F)cc1	none (no result: NS1 inh)
COC(=O)c1cc2sc(Cl)cc2n1CC(=O)NCCC(C)C	Cruzain noTriton 25µM
CCOC(=O)c1sc(Nc2nc3ccc(OC)cc3s2)cc1C	Cruzain noTriton inconclusive
N=C(N)SCC(=O)O	none
CC(C)c1ccc(NC(=O)COc2nnc(-c3cccs3)c(-c3cccs3)n2)cc1	none
OC[C@@H]1O[C@@H](N2CCN([C@@H]3O[C@@H](CO)[C@@H](O)[C@H](O)[C@H]3O)CC2)[C@@H](O)[C@H](O)[C@H]1O	none
CN(CCOc1ccc(-c2ccn(S(=O)(=O)c3c(Cl)cccc3Cl)n2)cc1)c1ccccn1	Cruzain noTriton inconclusive
O=C1OCCN1C(=O)[C@H]1[C@H](c2ccc([N+](=O)[O-])cc2)C(c2cccc(Cl)c2)=NN1c1ccc(Br)cc1	Cruzain noTriton 3.55µM (no result: NS1 inh)
CC(C)c1ccc(NC(=O)CN2C(=O)COc3ccc(S(=O)(=O)Nc4ccccc4)cc32)cc1	Cruzain noTriton 20µM (no result: NS1 inh)
COCCn1c(=O)c(-c2cc(F)cc(F)c2)nc2cnc(OC)nc21	none (no result: NS1 inh)
C=CC(=O)CC	none (no result: NS1 inh)
Cc1ccc(S(=O)(=O)N(C)Cc2ccc(C(=O)N/N=C/c3ccc(OC(F)F)cc3)cc2)cc1	Cruzain noTriton 10µM
Cc1ccc(C(=O)c2ccc([N+](=O)[O-])cc2)cc1	none
c1ccc(-c2noc(-c3ccccc3-c3ccccc3)n2)cc1	none
c1ccc2[nH]c(CSc3ncnc4c3oc3ccccc34)nc2c1	Cruzain noTriton 15.8µM, Cruzain Triton inconclusive
COc1cccc(Cn2c(=O)cnc3cnc(OCc4ccccc4)nc32)c1	none (no result: NS1 inh)
COc1cc(C2CC(=O)Nc3c2c(C)nn3-c2nncc(-c3ccccc3)n2)cc(OC)c1OC (stereo not given)	Cruzain noTriton inconclusive (no result: NS1 inh)
CN1CCc2cc3c(cc2[C@@H]1[C@@H]1C(=O)Oc2c1ccc1c2OCO1)OCO3	none (no result: NS1 inh)
Cc1ccc2ccc3cc(C(=O)N4CCN(c5ccccc5F)CC4)nc3c2[nH]1	none (no result: NS1 inh)
O=C(Nc1ccc(Cl)cc1)C1CCC(CNS(=O)(=O)c2ccc(Br)s2)CC1 (stereo not given)	Cruzain noTriton 25µM (no result: NS1 inh)
Cc1cc(C)c2c(c1)/C(=N/NC(=S)Nc1ccc(F)cc1)CCC2	Cruzain noTriton 15.8µM
O=c1[nH][nH]c(=S)c(=O)[nH]1	none
COc1ccc(NC(=O)c2ccc3c(c2)N(Cc2cccc(Cl)c2)C(=O)c2ccccc2S3(=O)=O)cc1Cl	Cruzain noTriton 3.2µM (no result: NS1 inh)
Cc1cccc(C)c1NC(=O)COC(=O)c1c2c(nc3ccccc13)/C(=C\c1ccc3c(c1)OCO3)CCC2	Cruzain noTriton 7.94µM
O=C(c1cnn(-c2ccc(F)cc2)c1-n1cccc1)N1CCN(c2ccccc2)CC1	none (no result: NS1 inh)
CC(=O)O[C@@H]1C[C@@]2(C)C(c3ccoc3)C[C@H]3O[C@]32[C@]2(C)C(=O)C(O)=C3C(C)(C)C(=O)C=C[C@]3(C)C12 (stereo not given in full)	Cruzain noTriton inconclusive (no result: NS1 inh)
CC(=O)c1ccc(N2CCN(S(=O)(=O)c3ccc4[nH]c5c(c4c3)CCCCC5)CC2)cc1	Cruzain noTriton 10µM (no result: NS1 inh)
CCn1c2ccccc2c2cc(/C(C)=N/O)ccc21	none
Cc1ccc([N+](=O)[O-])c(N)c1	none (no result: NS1 inh)
COc1cc2c(cc1NC(=O)/C=C/c1ccc([N+](=O)[O-])cc1)oc1ccccc12	Cruzain noTriton 5.01µM
Cc1cc(=Nc2ccc3c(c2)c(N)cc(C)[n+]3C)nc(N)n1C	none
COc1ccc(-c2c[n+]3c4n2CCCCC4=C(c2ccc(Br)cc2)C3)cc1	Cruzain noTriton 10µM
COc1ccc(C2CC(c3ccccc3)=NN2C(=O)COC(=O)c2cnc(Cl)c(Cl)c2)cc1 (stereo not given)	Cruzain noTriton 5.01µM
CC1=CN2C(=N)/C(=C/c3cn(CCCOc4ccccc4C)c4ccccc34)C(=O)N=C2S1	Cruzain noTriton 3.2µM
N.N.N.N.N.N.N.N.N.N.N.N.N.N.O.O.[Cl-].[Cl-].[Cl-].[Cl-].[Cl-].[Cl-].[Ru].[Ru].[Ru]	none
CCCCCN(C(=O)CCC(=O)OCC(=O)N(C)Cc1ccc(C)cc1)c1c(N)n(CCCC)c(=O)[nH]c1=O	none (no result: Cruzain noTriton, Cruzain Triton)
Cc1nc2cnc(N3CCOCC3)nc2n(Cc2cccs2)c1=O	none (no result: NS1 inh)
O=C(Cn1c(=O)c2cccn2c2ccccc21)NCCc1ccc(Cl)cc1	none (no result: Cruzain noTriton, Cruzain Triton)
Cc1cccc(C(=O)NC(NC(=S)Nc2ccc(S(N)(=O)=O)cc2)C(Cl)(Cl)Cl)c1 (stereo not given)	Cruzain noTriton 25µM, Cruzain Triton 13µM
CC1CCN(S(=O)(=O)c2ccc3c(c2)N(CC(=O)NCCCN2CCCCC2)C(=O)CS3)CC1	none
CC(=O)OC(C)C	none (no result: NS1 inh)
CC(=O)CC(=O)Nc1cccc2c1CCCC2	none
COc1ccc(-n2ccn(CC(=O)NCCc3ccccc3)c(=O)c2=O)cc1OC	none (no result: NS1 inh)
COC(=O)[C@H](Cc1ccccc1)NC(=O)O[C@H]1C(=O)c2cc(OC)ccc2O[C@@H]1c1ccc(OC)c(Br)c1	Cruzain noTriton inconclusive (no result: NS1 inh)
Cc1ccc(-n2c(=S)[nH]c3nc4c(cc3c2=O)COC(C)(C)C4)cc1	Cruzain noTriton inconclusive
COc1cccc(Nc2ncc3nc(C)c(=O)n(CCC#N)c3n2)c1	none (no result: NS1 inh)
CN(C)C(=O)c1ccc(-c2nc(NCc3cccnc3)c3ccccc3n2)cc1	none (no result: NS1 inh)
CCCCC(CC)CNCC(CC)CCCC (stereo not given)	none (no result: NS1 inh)
Cc1ccc2nc(-c3ccc(SCC(=O)Nc4ccc5c(c4)OCCO5)nc3)[nH]c2c1	none
O=C(Nc1ccccc1)c1ccc(OC(=O)c2cc3ccccc3o2)cc1	Cruzain noTriton 12.6µM
CCCS(=O)(=O)c1ccc(COC(=O)c2ccc(NC(C)=O)cc2)cc1	none (no result: Cruzain noTriton, Cruzain Triton)
Clc1ccc(/C=C/c2nc3ccccc3[nH]2)c(Cl)c1	Cruzain noTriton inconclusive
CC(C)=NNc1nc(-c2ccccc2)cs1	NS1 inh inconclusive
Cc1ccn2c(Nc3ccccc3)c(-c3c[nH]c4ccccc34)nc2c1	Cruzain noTriton 13µM (no result: NS1 inh)
Cc1cc(-c2ccc(N=Nc3ccc4c(S(=O)(=O)O)cc(S(=O)(=O)O)c(N)c4c3O)c(C)c2)ccc1N=Nc1ccc2c(S(=O)(=O)O)cc(S(=O)(=O)O)c(N)c2c1O	Cruzain noTriton inconclusive, Cruzain Triton 28µM (no result: NS1 inh)
CCc1cc2c(=O)nc3n(c2s1)Cc1ccccc1/C3=C(/O)c1ccccc1Cl	Cruzain noTriton 25.1µM
COc1ccc(C2=NN(c3nc(-c4ccccc4)c(CC(=O)O)s3)C(c3ccco3)C2)cc1 (stereo not given)	Cruzain noTriton 13µM, Cruzain Triton 16µM
Cc1nc(N)sc1-c1csc(N(C)c2ccc(O)cc2)n1	Cruzain noTriton 5µM, NS1 inh inconclusive, Cruzain Triton 13µM
O=C(O)CCN1C(=O)C(=C2CCCCCC2)SC1=S	none
Cc1cccc(C(=O)Nc2ccc(NC(=O)Cc3ccc(Cl)cc3)cc2)c1	Cruzain noTriton inconclusive
